From PubChem BioAssay (EPA / NIEHS) come the findings set out here.

The AC50 is the concentration at which the activity in the assay is half-maximal.

Where a structure was tested more than once in an assay, its records may differ in their call. Activity calls are given as the source filed them. The calls were made as follows: active = hit-call score of the fitted dose curve at least 0.9, where 1 is the maximum; inactive = score below 0.9.

Read-out in experiment [1]: Transforming growth factor beta 1 (TGFb1), TGFB1 (gene 7040)
The experiment in a line: BSK_KF3CT_TGFb1: BioMAP Diversity Plus: KF3CT Assay for Transforming growth factor beta 1 (TGFb1) Biomarker Activity (AID 2283072). The following applies: primary human keratinocytes with fibroblasts; actives raise or lower the signal. The essentials:
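ELISA quantifies TGF-b1 at 24 h post-dose in a primary human skin co-culture of keratinocytes and fibroblasts, with gain or loss judged against DMSO. Parallel SRB total-protein staining flags overt cytotoxicity.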

Read-out in experiment [2]: C-C motif chemokine 2 (Homo sapiens) (UniProt P13500)
The experiment in a line: BSK_KF3CT_MCP1: BioMAP Diversity Plus: KF3CT Assay for Monocyte Chemoattractant Protein 1 (MCP1/CCL2) Biomarker Activity (AID 2283073). The following applies: primary human keratinocytes with fibroblasts; actives raise or lower the signal. The essentials: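 Keratinocytes and foreskin fibroblasts were co-cultured, dosed with chemical, and sampled 24 h later. MCP-1 was quantified by ELISA, and the endpoint was analyzed with bidirectional fitting using DMSO as negative control.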

Read-out in experiment [3]: Matrix Metallopeptidase 9 (MMP9), MMP9 (gene 4318)
The experiment in a line: BSK_KF3CT_MMP9: BioMAP Diversity Plus: KF3CT Assay for Matrix Metallopeptidase 9 (MMP9) Biomarker Activity (AID 2283074).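 As to AC50: MMP9 protein level quantified by ELISA in the co-culture.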 To be noted: primary human keratinocytes with fibroblasts; actives raise or lower the signal. Put shortly: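 MMP-9 quantified by ELISA after 24 h chemical treatment of primary human skin keratinocyte/fibroblast co-cultures; gain or loss fitted against DMSO, with parallel SRB staining (0.1% SRB, 560 nm) for overt cytotoxicity.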

Read-out in experiment [4]: urokinase plasminogen activator (uPA), PLAU (gene 5328)
The experiment in a line: BSK_KF3CT_uPA: BioMAP Diversity Plus: KF3CT Assay for urokinase plasminogen activator (uPA) Biomarker Activity (AID 2283075). The following applies: primary human keratinocytes with fibroblasts; actives raise or lower the signal. Put shortly: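 ELISA read-out of uPA 24 h after dosing human skin keratinocytes co-cultured with foreskin fibroblasts. Signal change fitted both ways relative to DMSO; sulforhodamine B on parallel cultures marks overt cytotoxicity.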

Read-out in experiment [5]: CD40, CD40 (gene 958)
The experiment in a line: BSK_LPS_CD40: BioMAP Diversity Plus: LPS Assay for CD40 Biomarker Activity (AID 2283076). To be noted: primary human HUVEC with PBMC; actives raise or lower the signal. Put shortly: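 CD40 signal, measured by ELISA, is fitted in both directions relative to DMSO vehicle. The system is an LPS-driven human vascular primary co-culture of endothelial cells and PBMC, sampled 24 h after compound addition.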

Read-out in experiment [6]: E-selectin (Homo sapiens) (UniProt P16581)
The experiment in a line: BSK_LPS_Eselectin: BioMAP Diversity Plus: LPS Assay for Eselectin Biomarker Activity (AID 2283077). To be noted: primary human HUVEC with PBMC; actives raise or lower the signal. The essentials:
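Signal of E-selectin, detected by ELISA, served as the endpoint; cells were umbilical vein endothelium with PBMC, read 24 h after treatment. DMSO defined baseline, and both increases and decreases were fitted.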

Read-out in experiment [7]: Interleukin-8 (IL8), CXCL8 (gene 3576)
The experiment in a line: BSK_LPS_IL8: BioMAP Diversity Plus: LPS Assay for Interleukin-8 (IL8) Biomarker Activity (AID 2283078). The following applies: primary human HUVEC with PBMC; actives raise or lower the signal. The essentials: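 Endothelial cells and PBMC from human donors are co-cultured, treated with chemicals and LPS, then assayed for IL-8 by ELISA after 24 h. Parallel SRB staining (0.1% SRB after 10% TCA fixation, 560 nm) flags cytotoxicity.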

Experiment [8] in a line: BSK_LPS_SRB: Viability Assessment in the BioMAP Diversity Plus: LPS Assay (AID 2283079).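 Also: total protein by sulforhodamine B absorbance as a cytotoxicity measure; measured one day after compound addition; fitted in both directions against DMSO so loss or gain of signal counts.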 The following applies: primary human HUVEC with PBMC. The essentials:
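Overt cytotoxicity was gauged by sulforhodamine B total-protein staining in a primary human vascular endothelial and mononuclear cell co-culture 24 h post-dosing. Activity was fitted in both directions relative to DMSO.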

Read-out in experiment [9]: Interleukin-1 alpha (IL1a), IL1A (gene 3552)
The experiment in a line: BSK_LPS_IL1a: BioMAP Diversity Plus: LPS Assay for Interleukin-1 alpha (IL1a) Biomarker Activity (AID 2283080). The following applies: primary human HUVEC with PBMC; actives raise or lower the signal. Put shortly:
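Measured: IL-1 alpha via ELISA at 24 h in LPS-activated human umbilical vein endothelium–PBMC co-culture. Baseline: DMSO, bidirectional fitting.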

Read-out in experiment [10]: Monocyte Chemoattractant Protein-1 (MCP1), CCL2 (gene 6347)
The experiment in a line: BSK_LPS_MCP1: BioMAP Diversity Plus: LPS Assay for Monocyte Chemoattractant Protein-1 (MCP1) Biomarker Activity (AID 2283081).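 As to AC50: secreted MCP-1 protein quantified by ELISA in culture supernatant.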 The following applies: primary human HUVEC with PBMC; actives raise or lower the signal. The essentials: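 LPS-stimulated HUVEC/PBMC co-culture; chemical, 24 h; MCP-1 by ELISA; bidirectional fit vs DMSO; cytotoxicity via SRB (0.1% stain, 10% TCA fix, 560 nm) in parallel wells.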

Experiment [11] can be described thus: BSK_LPS_PGE2: BioMAP Diversity Plus: LPS Assay for Prostaglandin E2 (PGE2) Biomarker Activity (AID 2283082). The following applies: primary human HUVEC with PBMC; actives raise or lower the signal. The essentials: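 PGE2 release measured by ELISA in an LPS-activated co-culture of human umbilical vein endothelial cells and peripheral blood mononuclear cells, read at 24 h post-dosing. DMSO served as baseline for bidirectional curve fitting.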

Read-out in experiment [12]: Tissue Factor, F3 (gene 2152)
The experiment in a line: BSK_LPS_TissueFactor: BioMAP Diversity Plus: LPS Assay for Tissue Factor Biomarker Activity (AID 2283084). The following applies: primary human HUVEC with PBMC; actives raise or lower the signal. Put shortly:
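In this co-culture system of umbilical vein endothelium with PBMC, stimulated with LPS, cell-surface CD142 is detected by ELISA at 24 h. Endpoint values derive from bidirectional fitting, DMSO serving as baseline.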

Read-out in experiment [13]: Tumor necrosis factor (Homo sapiens) (UniProt P01375)
The experiment in a line: BSK_LPS_TNFa: BioMAP Diversity Plus: LPS Assay for Tumour Necrosis Factor alpha (TNFa) Biomarker Activity (AID 2283085).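 As to AC50: TNFa protein level quantified by ELISA in the co-culture.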 The following applies: primary human HUVEC with PBMC; actives raise or lower the signal. The essentials:
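TNFa was quantified by ELISA in LPS-activated co-cultures of human endothelial cells and PBMC, 24 h post-dosing. Both increases and decreases versus DMSO were fitted.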

Read-out in a further experiment: CD38, CD38 (gene 952)
The experiment in a line: BSK_SAg_CD38: BioMAP Diversity Plus: SAg Assay for CD38 Biomarker Activity (AID 2283087). The following applies: primary human HUVEC with PBMC; actives raise or lower the signal. Put shortly: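 CD38 quantified by ELISA (fluorescence) in a superantigen-activated endothelial cell–PBMC co-culture at 24 h post-dose. Activity fitted in both directions relative to DMSO; parallel SRB and Alamar Blue cytotoxicity read-outs.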

Read-out in experiment [14]: CD40, CD40 (gene 958)
The experiment in a line: BSK_SAg_CD40: BioMAP Diversity Plus: SAg Assay for CD40 Biomarker Activity (AID 2283088). The following applies: primary human HUVEC with PBMC; actives raise or lower the signal. Put shortly:
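Fluorescence ELISA read-out of CD40 from umbilical vein endothelium plus peripheral blood mononuclear cells, sampled 24 h after dosing. Values come from bidirectional curve fitting with DMSO as baseline.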

Read-out in another experiment: CD69, CD69 (gene 969)
The experiment in a line: BSK_SAg_CD69: BioMAP Diversity Plus: SAg Assay for CD69 Biomarker Activity (AID 2283089).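 As to AC50: cell surface CD69 protein quantified by ELISA with fluorescence detection.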 To be noted: primary human HUVEC with PBMC; actives raise or lower the signal. The essentials:
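Values derive from bidirectional fitting relative to DMSO vehicle. Cells: umbilical vein endothelium plus peripheral blood mononuclear cells, treated 24 h before fluorescent ELISA for CD69.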

Read-out in experiment [15]: Monocyte Chemoattractant Protein-1 (MCP1), CCL2 (gene 6347)
The experiment in a line: BSK_SAg_MCP1: BioMAP Diversity Plus: SAg Assay for Monocyte Chemoattractant Protein-1 (MCP1) Biomarker Activity (AID 2283090). The following applies: primary human HUVEC with PBMC; actives raise or lower the signal. Put shortly: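 Values derive from bidirectional fitting of ELISA-measured MCP1 against DMSO controls. Readings were taken 24 h after dosing human vascular endothelial cells co-cultured with peripheral blood mononuclear cells under superantigen stimulation.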

Read-out in experiment [16]: E-selectin (Homo sapiens) (UniProt P16581)
The experiment in a line: BSK_SAg_Eselectin: BioMAP Diversity Plus: SAg Assay for Eselectin Biomarker Activity (AID 2283091). To be noted: primary human HUVEC with PBMC; actives raise or lower the signal. The essentials: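 Primary human endothelial cells and peripheral blood mononuclear cells were co-cultured and exposed to chemical for 24 hours. E-selectin levels were then quantified by ELISA, with bidirectional curve fitting normalised to DMSO controls.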

Read-out in experiment [17]: Macrophage colony-stimulating factor (MCSF), CSF1 (gene 1435)
The experiment in a line: BSK_LPS_MCSF: BioMAP Diversity Plus: LPS Assay for Macrophage colony-stimulating factor (MCSF) Biomarker Activity (AID 2283083). The following applies: primary human HUVEC with PBMC; actives raise or lower the signal. The essentials: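 Compound is added to a human vascular primary co-culture of umbilical vein endothelium and blood mononuclear cells. After 24 h, M-CSF is quantified by ELISA. Signal changes are fitted in both directions against DMSO.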

Chain of E-selectin (Homo sapiens) (P16581 whole entry, looked up): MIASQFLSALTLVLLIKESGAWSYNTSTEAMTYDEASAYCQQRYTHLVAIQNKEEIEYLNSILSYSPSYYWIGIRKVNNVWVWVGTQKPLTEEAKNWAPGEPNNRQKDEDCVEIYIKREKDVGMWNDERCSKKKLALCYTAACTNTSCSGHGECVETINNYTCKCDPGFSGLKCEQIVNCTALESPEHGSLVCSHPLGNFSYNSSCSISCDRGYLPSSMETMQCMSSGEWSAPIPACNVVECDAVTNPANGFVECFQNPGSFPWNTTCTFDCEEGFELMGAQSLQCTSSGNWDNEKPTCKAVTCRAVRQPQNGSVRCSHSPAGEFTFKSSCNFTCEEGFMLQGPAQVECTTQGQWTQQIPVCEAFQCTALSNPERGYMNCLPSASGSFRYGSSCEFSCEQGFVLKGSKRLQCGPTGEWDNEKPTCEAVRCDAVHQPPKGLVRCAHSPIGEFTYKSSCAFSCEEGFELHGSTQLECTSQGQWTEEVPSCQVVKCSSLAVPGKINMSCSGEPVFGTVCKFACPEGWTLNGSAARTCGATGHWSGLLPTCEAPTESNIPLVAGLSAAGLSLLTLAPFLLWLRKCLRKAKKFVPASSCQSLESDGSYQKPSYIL
Chain of Tumor necrosis factor (Homo sapiens) (P01375 whole entry, looked up): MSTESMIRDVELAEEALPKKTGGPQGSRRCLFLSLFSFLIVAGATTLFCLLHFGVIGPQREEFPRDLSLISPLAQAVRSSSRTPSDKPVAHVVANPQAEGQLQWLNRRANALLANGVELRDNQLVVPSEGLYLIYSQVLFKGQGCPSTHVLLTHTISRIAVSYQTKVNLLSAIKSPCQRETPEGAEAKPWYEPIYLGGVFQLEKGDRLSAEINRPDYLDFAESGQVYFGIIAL

For the molecule `CN1CCN(c2ccccc2/C=C2\SCCN(c3ccc(Cl)c(Cl)c3)C2=O)CC1`, the AC50 in experiment [1] was 29.1 µM (active); in [2] it was 32.4 µM (active); in experiment [3], 26.8 µM (active); in [4], 30.1 µM (active); with CD40, CD40 (gene 958) [5], 7.34 µM (active); in experiment [7], 20 µM (active). The AC50 in [8] was 16.3 µM (active); in [9] it was 20 µM (active); in experiment [10], 12.1 µM (active); in experiment [13], 20 µM (active); with CD38, CD38 (gene 952), 24.1 µM (active); with CD40, CD40 (gene 958) [14], 20 µM (active). Further, the AC50 was 20 µM (active) with CD69, CD69 (gene 969) and 23 µM (active) in experiment [15]. Further, the outcome in experiment [6], in experiment [11], in [12] and in experiment [16] was inactive.

As to `CCN(CC)CCNc1ccc(CNC=O)c2sc3ccc(OC)cc3c(=O)c12`, the AC50 in experiment [1] is 26.7 µM (active); in [2] it was 36.6 µM (active); in experiment [3] it was 17.5 µM (active); in experiment [4], 25.8 µM (active); in the experiment with CD40, CD40 (gene 958) [5], 35.4 µM (active); in experiment [6], 13.1 µM (active). Moreover, the AC50 is 11.2 µM (active) in experiment [7]; 25.3 µM (active) in [8]; 11.8 µM (active) in experiment [9]; 20 µM (active) in experiment [10]; 4.06 µM (active) in experiment [11]; 20 µM (active) in experiment [17]. The AC50 in experiment [12] is 25.5 µM (active); in experiment [13] it was 17.8 µM (active); with CD38, CD38 (gene 952), 26.7 µM (active); with CD40, CD40 (gene 958) [14], 27 µM (active); in the experiment with CD69, CD69 (gene 969) it was 24.9 µM (active); in experiment [15] it was 20 µM (active). Further, the AC50 in experiment [16] is 20 µM (active).

In the case of `OCCC(F)(F)C(F)(F)C(F)(F)C(F)(F)C(F)(F)C(F)(F)F`, the outcome in experiment [1] was “inactive”; in [2] it was “inactive”; in experiment [3], “inactive”; in [4], “inactive”; in the experiment with CD40, CD40 (gene 958) [5], “inactive”; in experiment [6], “inactive”. The outcome in experiment [7], in experiment [8], in [9], in experiment [10], in [11] and in [17] was inactive. Also, the outcome is “inactive” in experiment [12]; “inactive” in [13]; “inactive” with CD38, CD38 (gene 952); “inactive” in the experiment with CD40, CD40 (gene 958) [14]; “inactive” in the experiment with CD69, CD69 (gene 969); “inactive” in experiment [15]. Also, the result in experiment [16] was inactive. Further, the AC50 is 40.8 µM (active) in the experiment with CD40, CD40 (gene 958) [5]; 45.8 µM (active) in experiment [8]; 46.8 µM (active) in experiment [17]; 50.4 µM (active) with CD38, CD38 (gene 952); 56.3 µM (active) with CD40, CD40 (gene 958) [14]; 51.3 µM (active) with CD69, CD69 (gene 969). Also, the AC50 in experiment [16] is 54.9 µM (active).
